RXFP1 ag: qHTS Assay for Agonists of the Relaxin Receptor RXFP1; Relaxin receptor 1 (Homo sapiens), Q9HBX9; HEK293T-RXFP1 cAMP TR-FRET, 30 min; response scale: percent of porcine relaxin response, buffer zero; Potency, µM (top dose mostly 57.5 µM), for inactives: at the top dose activation, most hits filed as activators; 0.3% of 370,000 active; AID 2676, 2010; further: potency means the concentration at half of the fitted maximal effect; on the % scale 0 is the no-effect control and ±100 the full control effect; nearly all actives have a fitted effect of over 60% in size
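cAMP rise read by TR-FRET after 30 min, 37C compound exposure (up to 58 uM) in RXFP1-transfected HEK293 cells with Ro 20174 present. EC50 from Hill-equation fits, with 29 nM porcine relaxin as 100% and buffer as basal.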
ClpP mod: qHTS Assay for Activators of ClpP; ATP-dependent Clp protease proteolytic subunit (Bacillus subtilis (strain 168)), P80244; purified B. subtilis ClpP, FRET peptide cleavage, 20 min; Potency, µM (doses to about 57.5 µM), inactives show top-dose activity change, negative = active; 1.9% of 340,000 active; AID 651965, 2013; active means well fitted falling curve with a large enough effect; inconclusive means small, poorly fitted or top-dose-only effect; inactive means no such curve, though single readings can be large or run the other way; further: potency means the concentration at half of the fitted maximal effect; the source files actives as falling curves though it sought activators and does not explain the sign; nearly all actives have a fitted effect of over 65% in size
Target sequence (P80244 whole entry, looked up): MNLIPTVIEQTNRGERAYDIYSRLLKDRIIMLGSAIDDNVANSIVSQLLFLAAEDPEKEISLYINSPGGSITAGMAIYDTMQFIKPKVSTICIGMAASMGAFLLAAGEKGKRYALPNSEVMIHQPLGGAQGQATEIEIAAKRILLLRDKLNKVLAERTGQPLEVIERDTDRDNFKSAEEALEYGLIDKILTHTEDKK
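Purified B. subtilis ClpP, 10 microg/mL final in Tris/HCl pH8 with KCl, BSA, glycerol and Tween-20, cleaved an Abz/nitrotyrosine-quenched decapeptide. Fluorescence (ex 320, em 430) was read at 0 and 20 min at room temperature. Delta was normalized to 5.8 microM ADEP and DMSO/no-enzyme controls.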
RXFP1 antag: qHTS Assay for Antagonists of the Relaxin Receptor RXFP1; activity change, negative = inhibition, % at 57.5 µM; Relaxin receptor 1 (Homo sapiens), Q9HBX9; 0.59% of 350,000 active; HEK293-RXFP1, relaxin-stimulated cAMP HTRF, 30 min; stronger effect = lower value;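 active means activity change of -60% or lower, but not beyond a set lower limit; inconclusive means change between -60% and -40%, or beyond the set limit; inactive means change above -40%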; further: on the % scale 0 is the no-effect control and ±100 the full control effect
pAkt inh: HTS Assay for Inhibitors of Akt Phophorylation: Primary Screen; Neuro2A IGF-stimulated pAkt S473 HTRF, 20 min; stronger effect = lower value; 0.32% of 360,000 active; AID 651550, 2012; activity change, % for hits at 50 µM; in the data active means activity change below about -80%; inconclusive means mostly about -51% to -80%; further: on the % scale 0 is the no-effect control and ±100 the full control effect
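Single-point screen (50 µM final compound) in Neuro2A cells stimulated 20 min with 6 nM IGF at 37 deg C. After lysis, Ser473-phosphorylated Akt read by HTRF (ex 330 nm, em 615/665 nm) as the 665/615 ratio.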
gsp antagonist: qHTS for Antagonists of gsp, the Etiologic Mutation Responsible for Fibrous Dysplasia/McCune-Albright Syndrome: qHTS | gsp-mutant cells, cAMP HTRF, 30 min | Potency, µM (series often up to 76.9 µM), for inactives: top-dose activity change, negative = inhibition, usual class: inhibitors | 0.4% of 340,000 active; calls by dose curve; cell line not stated here;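 further: intracellular cAMP measured with PDE inhibitor Ro 20-1724 present during compound exposure; potency means the concentration at half of the fitted maximal effect; on the % scale 0 is the no-effect control and ±100 the full control effect; nearly all actives have a fitted effect of over 65% in size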
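G418-selected cells were plated in DMEM/10% FBS for 16-24 h at 37C, then treated with compounds plus the PDE inhibitor […] (300 uM solution added) for 30 min at 37C. Intracellular cAMP was measured by HTRF after 30 min lysis at room temperature.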
gsp ag: qHTS for Agonist of gsp, the Etiologic Mutation Responsible for Fibrous Dysplasia/McCune-Albright Syndrome: qHTS. gsp mutant cells, cAMP HTRF, 30 min. Potency, µM (series often up to 76.9 µM), for the others: at the top dose activation (cAMP increase), most hits filed as activators. 0.13% of 340,000 active. AID 624287, 2012; active means well fitted activation curve with a large enough effect; inconclusive means small, poorly fitted or top-dose-only effect, or another doubt; inactive means no such curve, though single readings can be large or run the other way; cell line not stated here;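 further: phosphodiesterase inhibitor Ro 20-1724 added with compounds to block cAMP breakdown; potency means the concentration at half of the fitted maximal effect; nearly all actives have a fitted effect of over 60% in size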
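Cells stably selected in G418 were plated at 2000/well, grown 16-24 hr, then given compounds in DMSO with the PDE inhibitor […] (300 uM solution added) for 30 min at 37C; cAMP was read by HTRF.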
ClpP validation: qHTS Assay for Activators of ClpP: Hit Validation of Inhibitors; 40% of 470 active; shares compounds with ClpP mod; purified B. subtilis ClpP, FRET-FV substrate cleavage, 20 min; Potency, µM (series often up to 57.5 µM), inactives show at the highest dose activity change, negative = inhibition, most hits filed as inhibitors; further: potency means the concentration at half of the fitted maximal effect; on the % scale 0 is the no-effect control and ±100 the full control effect; nearly all actives have a fitted effect of over 70% in size
Numbers without * were called inactive; i = inactive; ? = inconclusive; . = no result shown; [ ] = another dose, or the depositor's remark. A selection: hits, their analogues and other compounds. The true share with any hit is near 2.7%. Unless noted, the call rests on the fitted dose curve; in most records, active means well fitted curve in the direction sought with a large enough effect; inconclusive means small, poorly fitted or top-dose-only effect, or another doubt; inactive means no such curve, though single readings can be large; an effect the other way counts as inactive or inconclusive.

SMILES	RXFP1 ag	ClpP mod	RXFP1 antag	pAkt inh	gsp antagonist	gsp ag	ClpP validation
Cn1c(=O)c(C(=O)c2ccccc2)nc2ccccc21	2%	-1%	-9	i	-9%[15.4 µM]	11%	.
CN(C)c1ccc(/C=C/c2ccnc3ccc(Cl)cc23)cc1	.	2%	.	.	.	.	.
Cc1ccc(NC(=S)N/N=C2/CCCCc3ccccc32)cc1	-1%	-2%	-61*	i	?	-15%	.
NS(=O)(=O)c1ccc(CCNC(=O)COC(=O)CCc2ccccc2)cc1	-1%	.	5	i	2%	-14%	.
O=C(Nc1cccc(-c2cn3cccnc3n2)c1)c1ccc(Br)o1	4%	3.5µM*	9	i	-3%	3%	2.7µM*
CCOc1ccc(CNC(=O)CCS(=O)(=O)Cc2ccc(C)cc2)cc1OC	3%	25µM*	-13	i	0%	-11%[15.4 µM]	.
CCc1ccc2[nH]c(C(=O)Nc3ccc(C)c(F)c3)cc2c1	0%	23%	-7	i	-1%	16%	6%
CCOC(=O)N1CCN(c2ccc(C(C)=O)cc2F)CC1	0%	0%	1	i	-7%	-52%	.
CCOc1ccc(CCNC(=O)Cn2c(-c3cccs3)cc3cc(F)ccc32)cc1OCC	6%	4%	.	.	.	.	.
CC1(C)Cc2nc3oc4c(NCc5ccccc5)ncnc4c3cc2CO1	4%	2.8µM*	-8	i	-1%	12%	9.7µM*
Cc1nn(-c2ccccn2)c2c1-c1nc(N)ncc1CC2	4%	10µM*	-3	i	-18%	6%	17µM*
CSc1nc(NNC=O)cc(Oc2ccc(NC(C)=O)cc2)n1	2%	2%	5	i	7%	-29%	.
C(=Nc1cnc2ccccc2c1)c1ccncc1	.	4%	.	.	.	.	.
CN1CCCc2cc(/C=C/c3ccnc4ccccc34)ccc21	.	0%	.	.	.	.	.
CCCN(CC(=O)Nc1ccccc1C)C(=O)c1ccc(-c2ccc(C(C)=O)cc2)o1	-2%	8.9µM*	-10	i	-16%	-1%	19µM*
CC(C)c1ccc2oc(-c3ccc(Cl)c(NC(=O)Cc4ccccc4)c3)nc2c1	9%	-20%	-3	.	.	.	.
COc1ccc(-c2ccc(C(=O)Nc3ccc(OC)nc3)c3occc23)c(C)c1	.	35µM*	.	i	.	.	.
CCOc1ccc(CNC(=O)c2cc3oc4ccccc4c3n2C)cc1	-2%	6.3µM*	3	i	-2%	-17%	-20%
Cc1ccc(CNC(=O)c2ccccc2NS(C)(=O)=O)cc1	0%	28µM*	-5	i	0%	24%	.
O=C(Nc1nc2ccccc2s1)c1cc(-c2ccccc2)nn1-c1ccccc1	0%	28µM*	.	i	-15%	0%	.
O=C(NCCc1ccccc1)C1Cc2c(-c3ccccc3)ccnc2O1 (configuration not stated)	.	?	.	i	.	.	-2%

Source: PubChem
